Assay results: PubChem BioAssay (NCI)
Compounds without any hit were thinned out: in the full panel of roughly 83,000, 20% have a hit.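 Testing used 96-well plates and a 48-hour single-concentration exposure. Example: -40 means 40% of the starting cells died.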 Active and inactive are the calls of the source. How the source made its calls: active means growth percent below 10; inactive means the rest.

Legend:
Assay in all cases: NCI-60 one-dose screen, 48 h (100 = growth as untreated, 0 = no growth, -100 = all killed)
Settings in all cases: 10 µM unless noted
NCI-H23 lung = tested on: NCI-H23 lung
NCI-H226 lung = tested on: NCI-H226 lung
NCI-H322M lung = tested on: NCI-H322M lung
HOP-62 NSCLC = tested on: HOP-62 NSCLC
NCI-H460 lung = tested on: NCI-H460 lung
HOP-92 NSCLC = tested on: HOP-92 NSCLC
NCI-H522 lung = tested on: NCI-H522 lung
A549/ATCC NSCLC = tested on: A549/ATCC NSCLC
786-0 renal = tested on: 786-0 renal
COLO 205 colon = tested on: COLO 205 colon

Measured: growth

C/C1=C\CCC2(C)OC2CC2CCC(C)(O)C(CC1)C2(C)C (stereo not given)
active: HOP-92 NSCLC -16.4%
inactive: NCI-H23 lung 99% | NCI-H226 lung 107% | NCI-H322M lung 96.5% | HOP-62 NSCLC 101% | NCI-H460 lung 106% | NCI-H522 lung 88% | A549/ATCC NSCLC 98% | 786-0 renal 98.9% | COLO 205 colon 109%

Cc1ccc(C2=NN(c3ccc(S(=O)(=O)NC(=O)NCc4ccccc4)cc3)C(c3ccc(N(C)C)cc3)C2)c(C)c1 (stereo not given)
inactive: NCI-H23 lung 49.4% | NCI-H226 lung 77.7% | NCI-H322M lung 56.3% | HOP-62 NSCLC 74.9% | NCI-H460 lung 31.3% | HOP-92 NSCLC 82.3% | NCI-H522 lung 49.7% | A549/ATCC NSCLC 22.1% | 786-0 renal 68.5% | COLO 205 colon 62.1%

CN1CCN(CCCOc2ccc3nc(Nc4ccc(C(F)(F)F)c(Cl)c4)ccc3c2)CC1
active: NCI-H322M lung -5.95% | HOP-62 NSCLC -21.7% | NCI-H460 lung -40% | HOP-92 NSCLC 7.32% | NCI-H522 lung -37.8% | A549/ATCC NSCLC 3.9% | 786-0 renal -60.9% | COLO 205 colon -77.9%
inactive: NCI-H23 lung 38.1% | NCI-H226 lung 54.1%

O=C(Nc1ccc(I)cc1)c1cccc([N+](=O)[O-])c1O
inactive: NCI-H226 lung 20.5% | NCI-H322M lung 20.9% | HOP-62 NSCLC 23.5% | NCI-H460 lung 17.5% | A549/ATCC NSCLC 14.5% | 786-0 renal 16.6%
active: NCI-H23 lung -6.76% | HOP-92 NSCLC -4.99% | NCI-H522 lung 1.75% | COLO 205 colon 7.78%

CCN(C(=O)c1cc2ccccc2[nH]1)[C@H]1CCC[C@@H](NCc2ccc(OC)cc2)C1
inactive: NCI-H23 lung 89.8% | NCI-H226 lung 107% | NCI-H322M lung 76.1% | HOP-62 NSCLC 86.2% | NCI-H460 lung 103% | HOP-92 NSCLC 81% | NCI-H522 lung 95.6% | A549/ATCC NSCLC 98.7% | 786-0 renal 97% | COLO 205 colon 87.6%

COc1cccc(/C=C/c2c(C(=O)O)cccc2[N+](=O)[O-])c1OC
inactive: NCI-H23 lung 104% | NCI-H226 lung 99.5% | NCI-H322M lung 107% | HOP-62 NSCLC 95.5% | NCI-H460 lung 104% | HOP-92 NSCLC 89.1% | NCI-H522 lung 113% | A549/ATCC NSCLC 103% | 786-0 renal 99.1% | COLO 205 colon 100%

C=CCn1c(C)nc2ccc(Nc3nc(Nc4ccc(F)cc4)nc4ccccc34)cc21
active: HOP-92 NSCLC -0.386%
inactive: NCI-H23 lung 56% | NCI-H226 lung 85.4% | NCI-H322M lung 85.5% | HOP-62 NSCLC 75.9% | NCI-H460 lung 63.4% | NCI-H522 lung 57.9% | A549/ATCC NSCLC 52.1% | 786-0 renal 76.7% | COLO 205 colon 43.7%

O=S(=O)(O)CCl
inactive: NCI-H23 lung 97.2% | NCI-H226 lung 106% | NCI-H322M lung 105% | HOP-62 NSCLC 112% | NCI-H460 lung 113% | HOP-92 NSCLC 106% | NCI-H522 lung 77.8% | A549/ATCC NSCLC 103% | 786-0 renal 99.1% | COLO 205 colon 113%

COc1cc(-n2nc(C(=O)Nc3ccc(C(=O)O)cc3)nc2-c2ccccc2)cc(OC)c1OC
inactive: NCI-H23 lung 97.4% | NCI-H226 lung 103% | NCI-H322M lung 24.5% | HOP-62 NSCLC 85.1% | NCI-H460 lung 115% | HOP-92 NSCLC 83.5% | NCI-H522 lung 55.9% | A549/ATCC NSCLC 74.7% | 786-0 renal 92.1% | COLO 205 colon 104%

O=S(=O)(NCCCNc1nccc(-c2c(-c3ccccc3)nc3sccn23)n1)c1ccc(F)cc1
inactive: NCI-H23 lung 38% | NCI-H226 lung 24.2% | NCI-H322M lung 68.3% | HOP-62 NSCLC 89% | NCI-H460 lung 47.9% | HOP-92 NSCLC 86.9% | NCI-H522 lung 38.4% | A549/ATCC NSCLC 43.6% | 786-0 renal 44.8% | COLO 205 colon 17.9%

CCN1C(=O)N(CC)C2C1NN=c1s/c(=C3\C(=O)N(C4CCCC4)c4ccccc43)c(=O)n12 (stereo not given)
inactive: NCI-H23 lung 20.1% | NCI-H226 lung 99.8% | NCI-H322M lung 53% | HOP-92 NSCLC 28.1% | A549/ATCC NSCLC 25.3% | 786-0 renal 14.1%
active: HOP-62 NSCLC 8.41% | NCI-H460 lung -1.48% | NCI-H522 lung -5.34% | COLO 205 colon -29.2%

O=S(=O)(NCCCNc1cc(-c2cn(-c3ccccc3)nc2-c2cccc(O)c2)ccn1)c1cccc(F)c1
active: COLO 205 colon -55.9%
inactive: NCI-H23 lung 58.6% | NCI-H226 lung 46.4% | NCI-H322M lung 57.9% | HOP-62 NSCLC 66.7% | NCI-H460 lung 35.6% | HOP-92 NSCLC 26% | NCI-H522 lung 44.4% | A549/ATCC NSCLC 37% | 786-0 renal 13.1%

COc1cc(OC)cc(-c2n[nH]nc2-c2ccc3c(c2)OCO3)c1
inactive: NCI-H23 lung 30.1% | NCI-H226 lung 92.1% | NCI-H322M lung 55.5% | HOP-62 NSCLC 30.3% | NCI-H460 lung 12% | HOP-92 NSCLC 57% | A549/ATCC NSCLC 28.9% | 786-0 renal 40%
active: NCI-H522 lung -41.5% | COLO 205 colon -61.2%
